These results are taken from PubChem BioAssay.

This experiment can be described thus: small-molecule microarray binders of probe aLefty2, primary screen, biochemical, biotinylated probe, 635/667 nm fluorescence (AID 1094).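 Note: score merges spot fluorescence near 667 nm with spot signal-to-noise ratio.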 The note with it: higher = more signal.
Take `Cc1ccc(NN2C(C(O)c3c(F)cccc3Cl)C=CC3C(=O)N(C4CCCCC4)C(=O)C32)cc1` (stereo unspecified): the composite z-score is 0.184.

`CC(C)N1C(=O)C[C@@](C(=O)O)(c2ccc([N+](=O)[O-])cc2)[C@H]1c1ccc(CO)cc1`: the composite z-score worked out at 0.0511.

With `CCCN1C(=O)[C@@]2(Cc3ccccc31)N=C(c1ccc(OCCCO)cc1)O[C@H]2c1ccccc1`, the composite z-score worked out at 0.235.

Consider `C=CCN1C(=O)[C@]2(CCS(=O)(=O)c3ccccc3)N=C(c3ccc(OCCCO)cc3)O[C@@H]2c2ccccc21`, for which the composite z-score worked out at 0.0416.

In turn, `C=CC[C@@]1(C(=O)NCCCOC)N=C(c2ccc(OCCCO)cc2)O[C@@H]1c1ccccc1` registered a composite z-score of 0.211.

With `COC(=O)c1c(CC[C@@H](CO)NC(=O)N2CCC[C@H]2Cn2cc(C3(O)CCCCC3)nn2)oc(C(C)=O)c1C(=O)OC`, the composite z-score is -0.124.

With `COCC(=C=CC[C@H](O)c1ccc(OCCO)cc1)CCO`, the composite z-score is 0.106.

In the case of `C=CCNC(=O)[C@@H]1[C@H]2C(=O)O[C@H](c3ccccc3)[C@H](c3ccccc3)N2[C@H](c2ccccc2OCCO)[C@@]12C(=O)N(C(=O)OCCOC)c1ccc(C#CC3(O)CCCCCC3)cc12`, the composite z-score was -0.0146.

`COc1ccc([Si](C)(C)[C@@H]2[C@@H](CCO)O[C@]3(C(=O)N(Cc4ccccc4)c4ccc(N5C(=O)c6cccc7cccc5c67)cc43)[C@H]2C)cc1`: the composite z-score was -0.186.

For `C=CC[C@]1(C(=O)N2CCCCC2)N=C(c2ccc(OCCCO)cc2)O[C@H]1c1ccccc1CN=[N+]=[N-]`, the composite z-score was -0.013.

With `COC(=O)C1(CC(C)C)C=C2C(=C(c3ccccc3)C(=O)C2C)CN1` (stereo unspecified), the composite z-score is 1.1.

`COc1ccc(CCNC(=O)[C@@H]2c3ccccc3C(=O)N(C3CCCCC3)[C@H]2c2ccc(CO)cc2)cc1` had a composite z-score of -0.0671.

As to `CCCCCN1CC=CC23O[C@@H]4C=CCCOC(=O)C4[C@H]2C(=O)N(CCCCCCO)[C@@H]3C1=O` (stereo partly specified), the composite z-score was -0.423.

Consider `CCOC(=O)C[C@H]1[C@H](OC(=O)c2ccc(-c3ccccc3)cc2)[C@@H](NC(=O)CC(C)C)c2cc(OCCCO)ccc2N1C(=O)c1ccc2ccccc2n1`, for which the composite z-score was -0.145.

Molecule `COC(=O)C(CC#Cc1ccc2c(c1)[C@]1(C(=O)N2)[C@H](c2ccc(O)cc2)N2[C@H](c3ccccc3)[C@H](c3ccccc3)OC(=O)[C@H]2[C@@H]1C(=O)NC[C@H](O)c1ccccc1)C(=O)OC` showed a composite z-score of 0.0634.

Turning to `COC(=O)[C@]1(CCS(=O)(=O)c2ccccc2)N=C(c2ccc(OCCCO)cc2)O[C@@H]1c1ccccc1N=[N+]=[N-]`, the composite z-score is 0.346.

Molecule `O=C1C2C=CC(C(O)C3CC=CCC3)N(Nc3ccccc3)C2C(=O)N1c1ccccc1` (stereo unspecified) yielded a composite z-score of 0.401.

Take `CCOC(=O)C[C@H]1[C@H](OC(=O)c2cc3ccccc3oc2=O)[C@@H](NC(=O)c2ccccc2)c2cc(OCCCO)ccc2N1C(=O)c1ccccc1`: the composite z-score is -0.0422.

In the case of `COc1ccc([Si](C)(C)[C@H]2[C@H](CC(=O)N3Cc4ccccc4C[C@H]3CO)O[C@@]3(C(=O)N(Cc4ccc(N5CCOC5=O)cc4)c4ccccc43)[C@@H]2C)cc1`, the composite z-score was -0.123.

Regarding `CC1CC/C=C\[C@H]2OC34C=CCN(C(C)C)C(=O)[C@H]3N(CCO)C(=O)[C@@H]4C2C(=O)O1` (stereo partly specified), the composite z-score was -0.159.

`COCCCNC(=O)[C@@H]1c2ccccc2C(=O)N(C(C)C)[C@H]1c1ccc(CO)cc1` had a composite z-score of 0.0321.

In the case of `COc1cccc(C)c1NC(=O)O[C@H]1[C@H](OC(=O)Nc2ccccc2-c2ccccc2)[C@H](OC(=O)Nc2ccccc2-c2ccccc2)[C@@H](OC)O[C@@H]1CO`, the composite z-score stood at 0.225.

`CC(C)c1ccc(NN2C(C(O)c3ccc(F)cc3)C=CC3C(=O)N(c4ccccc4)C(=O)C32)cc1` (stereo unspecified) showed a composite z-score of -0.0865.

`C#CCN(Cc1ccccc1Br)[C@H](/C=C/c1ccccc1)[C@@H](O)Cc1ccccc1`: the composite z-score came out at 0.195.

As for `[N-]=[N+]=Nc1ccccc1C[C@]1(C(=O)NCC(O)CO)COC(c2ccc(OCCCO)cc2)=N1` (stereo partly specified), the composite z-score was 0.23.

Molecule `O=C1O[C@@H](c2ccccc2)[C@@H](c2ccccc2)N2[C@@H](c3ccc(OCCO)cc3)[C@]3(C(=O)Nc4ccc(C#CC5=CCCCC5)cc43)[C@@H](C(=O)NC[C@H](O)c3ccccc3)[C@H]12` gave a composite z-score of -0.0696.

With `CCCC=C(CCC)[C@@H](NS(=O)(=O)c1ccc(C(F)(F)F)cc1)c1ccccc1`, the composite z-score was determined as 0.0749.

Molecule `CCCCCCCCCC(O)C1C=CC2C(=O)N(c3ccccc3)C(=O)C2N1Nc1cc(OC)c(OC)c(OC)c1` (stereo unspecified) showed a composite z-score of -0.163.

As to `O=C(c1ccccc1)N1C(=O)[C@]2(Cc3ccccc31)N=C(c1ccc(OCCCO)cc1)O[C@@H]2c1ccccc1`, the composite z-score was -0.0059.

The molecule `CCCCC=C[C@@H](NC(=O)OCc1ccccc1Cl)c1ccccc1` returned a composite z-score of 1.09.

Take `COc1cc(C(O)C2C=CC3C(=O)N(C)C(=O)C3N2Nc2ccccc2)cc(OC)c1OC` (stereo unspecified): the composite z-score stood at 0.581.

`C=CC[C@H](OC(=O)Nc1ccc(SC)cc1)c1ccc(O)c2ccccc12` had a composite z-score of -0.112.

`[N-]=[N+]=Nc1ccccc1C[C@@]1(C(=O)N2CCOCC2)N=C(c2ccc(OCCCO)cc2)O[C@@H]1c1ccccc1` had a composite z-score of 0.0946.

`COc1ccc(C(=O)Nc2ccc(CN3C(=O)[C@]4(O[C@H](CC(=O)N5Cc6ccccc6C[C@H]5CO)[C@@H]([Si](C)(C)c5ccc(OC)cc5)[C@@H]4C)c4ccccc43)cc2)cc1` returned a composite z-score of -0.145.

The molecule `C=CCNC(=O)[C@@H]1[C@H]2C(=O)O[C@H](c3ccccc3)[C@H](c3ccccc3)N2[C@H](c2ccc(O)cc2)[C@@]12C(=O)N(C(=O)OCCOC)c1ccc(C#CC3=CCCCC3)cc12` yielded a composite z-score of -0.156.

For `C=CCOC(=O)[C@@]1(Cc2ccccc2)C[C@H]2CO[C@H](c3ccc(OC)cc3)N2C1=O`, the composite z-score was -0.126.
